Reference: the supplement of paper PMC7411054
Counter-ions that a name gives are not always drawn.

Legend:
Assay in all cases: lowest phenotypically active concentration; higher = less potent
Settings in all cases: treatment time: 24 h
A549-TP53BP1-CLTA = test system: A549-TP53BP1-CLTA
How it was run: (§1)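 Live-cell features were measured per well and normalised to solvent control wells after fifteen gene-edited A549, HepG2 and WPMY1 reporter lines had been treated for 24 h at 0.3, 1, 3 or 9 µM in four wells each. A condition was deviating when ≥3 of 4 wells sat beyond the 95th percentile of control Euclidean distances. It was reproducible when the median replicate Pearson correlation exceeded the 95th percentile of non-replicates. Phenotypic activity demanded both.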

HepG2-GM130-SQSTM1 = test system: HepG2-GM130-SQSTM1
How it was run: as §1

HepG2-TP53BP1-CLTA = test system: HepG2-TP53BP1-CLTA
How it was run: as §1

HepG2-TUBA1B-RELA = test system: HepG2-TUBA1B-RELA
How it was run: as §1

WPMY1-ACTB-RAB5A = test system: WPMY1-ACTB-RAB5A
How it was run: as §1

WPMY1-CANX-COX4 = test system: WPMY1-CANX-COX4
How it was run: as §1

WPMY1-GM130-SQSTM1 = test system: WPMY1-GM130-SQSTM1
How it was run: as §1

WPMY1-TP53BP1-CLTA = test system: WPMY1-TP53BP1-CLTA
How it was run: as §1

WPMY1-TUBA1B-RELA = test system: WPMY1-TUBA1B-RELA
How it was run: as §1

HepG2-CANX-COX4 = test system: HepG2-CANX-COX4
How it was run: as §1

Structure (SMILES) | lowest phenotypically active concentration (A549-TP53BP1-CLTA) | lowest phenotypically active concentration (HepG2-GM130-SQSTM1) | lowest phenotypically active concentration (HepG2-TP53BP1-CLTA) | lowest phenotypically active concentration (HepG2-TUBA1B-RELA) | lowest phenotypically active concentration (WPMY1-ACTB-RAB5A) | lowest phenotypically active concentration (WPMY1-CANX-COX4) | lowest phenotypically active concentration (WPMY1-GM130-SQSTM1) | lowest phenotypically active concentration (WPMY1-TP53BP1-CLTA) | lowest phenotypically active concentration (WPMY1-TUBA1B-RELA) | lowest phenotypically active concentration (HepG2-CANX-COX4)
CN1CCN(C(=O)CN[C@H]2C[C@@H]2c2ccc(OCc3ccccc3)cc2)CC1 [RN 1 dihydrochloride] | 9 µM | 3 µM | 9 µM | 3 µM | 9 µM | 9 µM | 9 µM | 9 µM | 9 µM | 
CC[C@H](CO)Nc1nc(NCc2ccccc2)c2ncn(C(C)C)c2n1 [Roscovitine] | 9 µM | 9 µM | 3 µM | 3 µM | 9 µM | 9 µM |  | 9 µM | 9 µM | 3 µM
CC(=O)c1c(C)c2cnc(Nc3ccc(N4CCNCC4)cn3)nc2n(C2CCCC2)c1=O | ≤ 0.3 µM | ≤ 0.3 µM | ≤ 0.3 µM | ≤ 0.3 µM | 9 µM | 3 µM | 9 µM | 9 µM | 9 µM | ≤ 0.3 µM
CCN(CC)CCNc1ccc(CO)c2sc3ccccc3c(=O)c12 [hycanthone] | 9 µM | 9 µM | 9 µM | 9 µM | 9 µM | 9 µM | 3 µM | 9 µM | 9 µM | 
CNc1nc(-c2ccc3c(N)n[nH]c3c2)cc(N2C[C@@H](C(=O)NC3CCCCC3)CC[C@H]2C)n1 | 3 µM | 3 µM | 3 µM | 9 µM | 1 µM | 1 µM | ≤ 0.3 µM | ≤ 0.3 µM | 1 µM | 3 µM
O=C1N=C(NCc2cccs2)S/C1=C\c1ccc2ncccc2c1 | 3 µM | 9 µM | 3 µM | 3 µM | 3 µM | 3 µM | 1 µM | 3 µM | 3 µM | 3 µM
CCCCNNC(=O)c1ccc(Br)cc1 | 3 µM | 1 µM | 1 µM | 9 µM |  | 9 µM | 3 µM | 9 µM | 9 µM | 1 µM
COc1cc2c(cc1O)CC[C@@H]1[C@@H]2CC[C@]2(C)[C@@H](O)CC[C@@H]12 [2-methoxyestradiol] | 1 µM | 3 µM | 3 µM | 3 µM | 1 µM | 1 µM |  | 1 µM | 1 µM | 1 µM
CC(C)(C)c1nc(-c2cccc(NS(=O)(=O)c3c(F)cccc3F)c2F)c(-c2ccnc(N)n2)s1 [dabrafenib] | ≤ 0.3 µM | ≤ 0.3 µM | ≤ 0.3 µM | ≤ 0.3 µM | 1 µM | 1 µM |  |  | 1 µM | ≤ 0.3 µM
CNC(=O)c1cc(Oc2ccc(NC(=O)Nc3ccc(Cl)c(C(F)(F)F)c3)cc2)ccn1 [sorafenib] | ≤ 0.3 µM | 3 µM | 9 µM | 3 µM | ≤ 0.3 µM | 3 µM | 1 µM |  | 9 µM | 3 µM
CN1CCCC(n2nc(Cc3ccc(Cl)cc3)c3ccccc3c2=O)CC1 (centres undefined) [azelastine] | 9 µM | 9 µM | 9 µM | 9 µM | 9 µM | 9 µM | 9 µM | 9 µM | 9 µM | 
Cn1cnc2c(F)c(Nc3ccc(Br)cc3Cl)c(C(=O)NOCCO)cc21 [selumetinib] | ≤ 0.3 µM | ≤ 0.3 µM | ≤ 0.3 µM | 1 µM | 9 µM |  | 3 µM | 3 µM |  | ≤ 0.3 µM
C[C@@H]1C[C@H]2[C@@H]3CCC4=CC(=O)C=C[C@]4(C)[C@@]3(Cl)[C@@H](O)C[C@]2(C)[C@@]1(OC(=O)c1ccco1)C(=O)CCl [mometasone furoate] | ≤ 0.3 µM |  |  |  |  |  | 3 µM |  |  | 
OCc1cc(C(O)CNCCCCCCOCCCCc2ccccc2)ccc1O (centres undefined) [salmeterol] |  | 9 µM | 9 µM | 9 µM | 9 µM | 3 µM | 1 µM | 9 µM | 9 µM | 
CC(C)C(=O)SCCCCCCC(=O)Nc1nc(-c2ccccc2)cs1 |  |  |  |  | 1 µM | 1 µM | 1 µM | 9 µM | 1 µM | 3 µM
N#C/C(=C/c1ccc(O)c(O)c1)C(=O)NCCCCc1ccccc1 |  | 9 µM | 9 µM |  | 9 µM | 9 µM | 9 µM | 9 µM | 9 µM | 9 µM
CCCOc1ccc(CCc2nc3cc(-c4c(C)noc4C)ccc3n2CCN2CCOCC2)cc1 |  |  | 9 µM |  |  |  |  |  |  | 9 µM
O=c1c(-c2ccc(O)cc2)coc2cc(O[C@@H]3O[C@H](CO)[C@@H](O)[C@H](O)[C@H]3O)cc(O)c12 [Genistin] | 9 µM |  |  |  | 9 µM | 9 µM |  | 9 µM |  | 
CC/C(=C(/c1ccccc1)c1ccc(OCCN(C)C)cc1)c1ccccc1 [tamoxifen] |  | 9 µM | 9 µM | 3 µM | 9 µM | 9 µM | 9 µM | 9 µM | 9 µM | 
O=C(Nc1ccccc1)c1cc([N+](=O)[O-])ccc1Cl |  |  |  |  |  | 9 µM |  |  |  | 
CC(C)n1c(/C=C/[C@@H](O)C[C@@H](O)CC(=O)O)c(-c2ccc(F)cc2)c2ccccc21 [fluvastatin] | 9 µM | 1 µM | 3 µM | 3 µM | 1 µM | 3 µM | 1 µM | 9 µM | 3 µM | 3 µM
C=C1C(=O)O[C@@H]2[C@H]3O[C@]3(C)CCC=C(C)CC[C@@H]12 [Parthenolide] |  | 3 µM |  |  | 9 µM | 9 µM | 9 µM |  | 9 µM | 9 µM
COc1ccc(-c2cnc(-c3cccc4c3-c3ccccc3C4=O)o2)cc1 | ≤ 0.3 µM |  |  |  | ≤ 0.3 µM | ≤ 0.3 µM | ≤ 0.3 µM | ≤ 0.3 µM | ≤ 0.3 µM | 
COc1c(Cl)cc2c([nH]c3cnccc32)c1NC(=O)c1cccnc1C [ML 120B dihydrochloride] |  |  | 9 µM |  |  |  |  |  |  | 9 µM
CCc1cncnc1N1CCN(Cc2nc3cc(C(F)(F)F)ccc3[nH]2)CC1 |  | 9 µM | 9 µM | 3 µM |  |  |  |  | 9 µM | 9 µM
Cc1cccc(C)c1OCC(=O)N[C@@H](Cc1ccccc1)[C@@H](O)C[C@H](Cc1ccccc1)NC(=O)[C@H](C(C)C)N1CCCNC1=O [lopinavir] |  |  |  | 9 µM |  | 9 µM |  |  |  | 
